Rows were chosen to be rich in hits. Some 3.8% of all compounds tested hit in one or more screens of this group.
mIDH1 inhibitor – blocks human mutant IDH1 R132H enzyme; Potency, µM (doses to about 76.6 µM), actives largely listed as inhibitors; actives 0.093% (n = 390,000); O75874; IDH1-R132H enzyme, NADPH consumption, diaphorase/resazurin fluorescence; further: nearly all actives have a fitted effect of over 65% in size
Target sequence (O75874 whole entry R132H, stated change not applied): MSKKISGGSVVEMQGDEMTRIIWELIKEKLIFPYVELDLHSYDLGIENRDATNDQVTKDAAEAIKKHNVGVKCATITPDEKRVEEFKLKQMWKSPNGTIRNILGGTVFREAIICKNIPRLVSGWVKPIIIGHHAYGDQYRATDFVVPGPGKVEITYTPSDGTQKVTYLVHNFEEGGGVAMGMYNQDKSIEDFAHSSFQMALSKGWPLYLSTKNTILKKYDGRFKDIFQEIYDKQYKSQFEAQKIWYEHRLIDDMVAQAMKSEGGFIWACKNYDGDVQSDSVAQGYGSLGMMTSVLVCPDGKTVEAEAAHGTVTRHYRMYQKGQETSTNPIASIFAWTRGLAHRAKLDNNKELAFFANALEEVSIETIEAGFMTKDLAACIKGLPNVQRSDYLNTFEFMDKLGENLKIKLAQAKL
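IDH1-R132H (0.5 ug/mL) preincubated 30 min with compound, then NADPH (0.016 mM) and alpha-KG (2 mM) added; 80 min at RT, pH 7.5. Remaining NADPH coupled via diaphorase/resazurin to fluorescence (540/590 nm); concentration-response curves normalized to no-enzyme control.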
Nrf2 activator – activators of Nrf2 (ARE) signaling | AREc32 ARE-luciferase reporter (MCF7-derived line), luminescence, 24 h | Potency, µM (top dose mostly 46.1 µM), actives largely listed as activators | actives 0.31% (n = 410,000); further: nearly all actives have a fitted effect of over 65% in size
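Luciferase luminescence (Steady-Glo, 30 min at room temperature) served as the read-out of ARE activation in AREc32 cells treated with compounds for 24 hr at 37 deg C.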
Nrf2 inh – Nrf2 pathway inhibition | A549 ARE-Fluc reporter, luciferase luminescence, 18-24 h | Potency, µM (highest dose often 46 µM), hits mostly inhibitors | actives 2.1% (n = 360,000); further: nearly all actives have a fitted effect of over 60% in size
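A549 ARE_Fluc cells, 5000/well, 5% FBS OPTI-MEM; compounds in dose-response, 18-24 h at 37 °C/5% CO2; CellTiter-Fluor viability read (Ex 405/Em 525), then BugLite luciferase luminescence = Nrf2 activity.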
ELG1 DNA repair – inhibitors of ELG1-dependent DNA repair in HEK293T cells | HEK293T ELG1-luciferase reporter, luminescence, 16 h; DNA damage induced by 5-fluorouridine | Potency, µM (series often up to 46.1 µM), hits mostly inhibitors | actives 2.3% (n = 330,000) | AID 504467; further: nearly all actives have a fitted effect of over 55% in size
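In this reporter screen, reduction of luminescence relative to DMSO vehicle indicated activity. Compounds and 5-fluorouridine were added together to 2,000 cells per well, incubated for 16 hr at 37 °C, then developed with ONE-Glo.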
A549 tox-1 – A549 cytotoxicity, counter-screen for Nrf2 inhibitors; A549 ARE-Fluc cells, CellTiter-Fluor viability, 18-24 h; Potency, µM (series often up to 46 µM), actives largely listed as inhibitors; actives 0.16% (n = 390,000)
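A549 ARE_Fluc cells in 5% FBS OPTI-MEM were exposed to compounds in concentration-response for 18-24 h at 37 deg C. Viability was read by CellTiter-Fluor fluorescence (Ex 405/Em 525) after 30 min, before the luciferase read.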
FLuc enzyme inh – counter-screen for Nrf2 inhibitors: firefly luciferase enzyme inhibition; shares compounds with Nrf2 inh; purified firefly luciferase, luminescence inhibition; Potency, µM (titrated, usually from 57.5 µM), hits mostly inhibitors; actives 4% (n = 1,400); further: nearly all actives have a fitted effect of over 65% in size
A549 tox-2 – A549 cytotoxicity, Nrf2 inhibitor counterscreen; shares compounds with Nrf2 inh; A549 ARE-Fluc cells, cytotoxicity counterscreen; Potency, µM (series often up to 46.1 µM), most hits filed as inhibitors; actives 2% (n = 1,400);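 further: cells exposed to compounds for 18 to 24 hours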
ARE-Fluc inh – Nrf2 inhibition confirmed, A549 ARE-luciferase; A549 ARE-firefly luciferase reporter, luminescence; shares compounds with Nrf2 inh; actives 74% (n = 1,400); Potency, µM (series often up to 46.1 µM), hits mostly inhibitors; further: nearly all actives have a fitted effect of over 65% in size
Numbers stand for hits; i = inactive; ? = inconclusive; nt = no result shown; [ ] = remark or other dose. The call rests on the fitted dose curve; in most records, active means well fitted curve in the direction sought with a large enough effect; inconclusive means small, poorly fitted or top-dose-only effect, or another doubt; inactive means no such curve, though single readings can be large; an effect the other way counts as inactive or inconclusive.

SMILES	mIDH1 inhibitor	Nrf2 activator	Nrf2 inh	ELG1 DNA repair	A549 tox-1	FLuc enzyme inh	A549 tox-2	ARE-Fluc inh
O=C1c2[nH]nc(-c3ccccc3O)c2C(c2cccc(O)c2)N1Cc1ccco1 (stereo not drawn)	i	i	i	i	i	nt	nt	nt
CSc1ccc(CN2CCC2(C)C(=O)NCc2ccc3c(c2)OCO3)cc1 (stereo not drawn)	nt	i	nt	nt	nt	nt	nt	nt
CCOC(=O)C1CCCN(C(=O)c2cc3c(Cl)nc4ccccc4c3s2)C1 (stereo not drawn)	i	i	5.8µM	nt	i	i	i	8.2µM
O=C1C=CCC(/C=C/c2ccccc2)O1 (stereo not drawn)	i	i	2.6µM	18µM	i	i	?	1.3µM
c1ccc2c(c1)CCN(c1ncnc3c1[nH]c1ccccc13)C2	i	i	5.8µM	9.2µM	i	i	i	5.8µM
N#Cc1nc(N2CCCC2)nc(N2CCCC2)n1	i	i	5.17µM	?	i	i	i	13µM
COc1ccc2c(c1)c1c(c(=O)n(-c3cc(Cl)ccc3C)c(=O)n1CC(=O)N1CCCC1)n2C	i	i	i	nt	i	nt	nt	nt
O=C(NCc1ccccc1Br)C1CCCN(C(=O)N2CCOc3ccccc32)C1 (stereo not drawn)	i	i	?	nt	i	nt	nt	nt
CN(C)c1ccc(/C=C/c2cc3ccccc3c[n+]2C)cc1	nt	nt	nt	nt	nt	i	?	6.51µM
CC(=O)c1c(C)[nH]c(C(=O)OCC(=O)Nc2ccccc2Cl)c1C	i	i	5.8µM	8.2µM	i	i	i	5.8µM
COc1cccc(C2c3c(ncn(-c4ccccc4Br)c3=N)Oc3ccc4ccccc4c32)c1 (stereo not drawn)	nt	nt	i	nt	i	nt	nt	nt
CN(Cc1ccc(OC(F)F)cc1)C(=O)c1cccc(S(=O)(=O)N2CCN(Cc3ccccc3)CC2)c1	i	i	6.51µM	nt	i	i	i	6.51µM
Cc1ccc(S(=O)(=O)N(C)Cc2ccc(C(=O)N/N=C/c3ccc(OC(F)F)cc3OC(F)F)cc2)cc1	i	i	9.2µM	?	i	i	i	4.61µM
CC(C)c1[nH]nc2c1C(c1ccco1)C(C#N)=C(N)O2 (stereo not drawn)	i	i	i	i	i	nt	nt	nt
CN(C)c1ccc(CNC(=O)C2CCCN(S(=O)(=O)c3ccc4c(c3)CCCC(=O)N4)C2)cc1 (stereo not drawn)	i	i	5.8µM	nt	i	i	i	?
Cc1ccc(NC(=S)NC(=O)c2ccc(F)cc2)cc1S(=O)(=O)Nc1ccccc1Cl	i	i	7.3µM	?	?	i	i	?
Cc1c(NC(=O)C(C)C)cccc1-c1nc2ncccc2o1	i	i	i	?	i	nt	nt	nt
CC(=O)c1c(C)[nH]c(C(=O)OCC(=O)NC(C)c2ccccc2)c1C (stereo not drawn)	i	i	nt	nt	nt	nt	nt	nt
COc1ccccc1N1C(=O)c2ccccc2C1=O	nt	nt	i	nt	i	nt	nt	nt
O=C(C1CCCN(S(=O)(=O)c2cccc3nsnc23)C1)N1CC=C(c2ccccc2)CC1 (stereo not drawn)	i	i	?	?	?	nt	nt	nt
COc1ccc(-c2c(C#N)c(SCC(=O)c3cc4ccccc4oc3=O)nc(C)c2C(=O)Nc2ccccc2)cc1	i	i	6.51µM	?	i	i	i	14.6µM
COc1cccc(C(=O)N(Cc2ccc(N(C)C)cc2)Cc2ccco2)c1	nt	i	i	nt	i	nt	nt	nt
Cc1nc(SC(C)C(=O)Nc2ccccc2C)cc(-c2ccccc2)n1 (stereo not drawn)	i	i	i	nt	i	nt	nt	nt
Cc1cccc(-n2ncc3c2CCCC3NC(=O)C2(C(N)=O)CC2)c1C (stereo not drawn)	i	i	2.31µM	i	i	i	i	3.66µM
O=S(=O)(N/N=C1/CC(c2ccccc2)Oc2ccccc21)c1ccc(Br)cc1 (stereo not drawn)	i	i	8.2µM	i	?	?	i	nt
SMILES	mIDH1 inhibitor	Nrf2 activator	Nrf2 inh	ELG1 DNA repair	A549 tox-1	FLuc enzyme inh	A549 tox-2	ARE-Fluc inh
COc1ccccc1CNc1cc(-c2ccccc2)nc2nncn12	i	i	?	nt	i	nt	nt	nt
CC(C)Oc1cccc(C(=O)C2CCCN(Cc3cnc(N4CCOCC4)s3)C2)c1 (stereo not drawn)	i	i	9.2µM	?	i	i	i	nt
O=C(NN=C(c1ccccc1)c1ccccn1)c1ccccc1	i	?	5.17µM	?	?	i	6.51µM	nt
CCC(C)Oc1ccc(/C=C/c2[nH]c(=O)[nH]c(=O)c2[N+](=O)[O-])cc1OC (stereo not drawn)	i	?	i	?	i	nt	nt	nt
S=C(NCCc1ccccc1)Nc1cccc2cnccc12	i	i	3.7µM	1.5µM	i	0.043µM	i	2.6µM
COc1ccc(C(=O)C2CCCN(Cc3cnc(N4CCOCC4)s3)C2)c(OC)c1 (stereo not drawn)	i	i	9.2µM	?	?	i	i	i
CC1(C)Cc2cccc(OCC(=O)N3CCN(S(=O)(=O)c4ccc(F)cc4)CC3)c2O1	i	i	i	i	i	nt	nt	nt
CCCN(CCC)C(=O)c1nn(C)c2c1CSc1ccc(C)cc1-2	i	i	nt	nt	i	nt	nt	nt
CC(C)(C)c1ccc(S(=O)(=O)CCc2ccccn2)cc1	i	i	?	?	i	nt	nt	nt
COCCN(C(=O)CSc1nnc(-c2cccc(OC)c2)n1C)c1c(N)n(Cc2ccccc2)c(=O)[nH]c1=O	nt	nt	nt	i	nt	nt	nt	nt
Cc1ccc(NS(=O)(=O)Cc2ccccc2)cc1Cl	i	i	i	i	i	nt	nt	nt
Fc1ccc(/C=C/c2ccc3ccccc3n2)cc1	nt	nt	nt	nt	nt	i	?	7.31µM
CCCNC(=O)c1cc(C2CCCN(C(=O)c3ccccc3)C2)on1 (stereo not drawn)	nt	i	nt	nt	nt	nt	nt	nt
CC(C)CC(=O)N1CCN(S(=O)(=O)c2ccc(C3CCCCC3)cc2)CC1	i	i	8.2µM	i	i	i	i	?
CC1(C)CC(N2CCCC2)=CC(=[N+]2CCCC2)C1	i	i	2.06µM	i	i	i	i	5.17µM
COC(=O)c1ccccc1-c1c2ccc(=N)cc-2oc2cc(N)ccc12	?	i	1.16µM	i	i	i	i	8.2µM
COc1ccc(NS(=O)(=O)c2ccc(O)c(NC(=O)c3ccc(S(=O)(=O)N4CCCCCC4)cc3)c2)cc1	i	i	i	i	i	nt	nt	nt
CC1C(=O)N(S(=O)(=O)c2ccc([N+](=O)[O-])cc2)[C@H]1c1ccc2ccccc2c1 (stereo partly drawn)	nt	nt	i	nt	i	nt	nt	nt
O=C(O)Cc1cc(F)c(S(=O)(=O)N2CCN(S(=O)(=O)c3ccc4c(c3)OCCO4)CC2)cc1F	nt	nt	i	nt	i	nt	nt	nt
O=C(O)C1CCCN1c1nc(-c2ccc(Cl)c(Cl)c2)cc(C(F)(F)F)n1 (stereo not drawn)	i	i	7.3µM	i	i	i	i	nt

Compound activity as filed in PubChem.
